This excerpt belongs to a sample that is enriched for hits.
Pf Dd2 growth: qHTS Primary assay for Inhibitors of Plasmodium falciparum Dd2 growth in vitro | P. falciparum Dd2 growth, SYBR Green, 72 h | Potency, µM (titrated, usually from 28.9 µM), inactives show top-dose activity, negative = inhibition, hits mostly inhibitors | 120,000 tested, 4.3% active | AID 1347417, 2020; active means well fitted inhibition curve with a large enough effect;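 further: plate controls were DMSO vehicle for no effect and reference drug for full effect; nearly all actives have a fitted effect of over 65% in size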
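Readout: SYBR Green fluorescence, 485 nm excitation, 535 nm emission, after ~16 h lysis at 37C. Before that, Dd2-infected red cells (2.5% hematocrit) grew 72 h with compound, 29 uM top final concentration.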
Numbers without * were called inactive; i = inactive; [ ] = another dose, or the depositor's remark. Potency means the concentration at half of the fitted maximal effect.

SMILES | Pf Dd2 growth
COCCNc1cc(-c2cncc(C(=O)N3CCOCC3)n2)c2cc[nH]c2n1 | -12.3%
Fc1ccc(OCC2CCCN(c3ccc(Cn4ccnc4)cn3)C2)cc1 (stereo not given) | 11.2µM*
COc1ccc(Cl)cc1C(=O)N1CCCN(c2cc(-c3ccc(Br)cc3)[nH]n2)CC1 | -21.4%
COc1ccc(C(=O)NC2CCCN(c3cc(-c4ccc(F)cc4)[nH]n3)C2)cc1 (stereo not given) | -10.8%
COc1ccc(S(=O)(=O)c2c(C(=O)c3ccc(C)c(C)c3)cnc3ccc(F)cc23)cc1 | -21.6%
Cc1ccccc1Cn1cc(-c2ccncc2)cc1C(=O)N1CCN(c2ccccc2)CC1 | 3.55µM*
CCc1ccccc1N(C)C(=O)C1CCCN(c2ncnc3c2nc2n3CCCCC2)C1 (stereo not given) | 7.94µM*
CN1CCCCCCN(C(=O)NC2CCCCC2)CCC1=O | 1.6%
CN1CC(=O)N(c2ccc(Cl)cc2)Cc2c1ncnc2N1CCC(Cc2ccccc2)CC1 | 12.6µM*
CNC(C)c1cccc(C(F)(F)F)c1 (stereo not given) | -6.9%[44.1 µM]
O=C(COc1ccccc1Cl)Nc1ccc2nc(SCC(=O)N3CCOCC3)sc2c1 | -3.9%
COc1cccc(C(=O)NCC2CCCN(Cc3cnn(C)c3C)C2)c1OC (stereo not given) | -4.5%
C=CCNC(=O)CCc1c(C)nn(-c2ccccc2C)c1Oc1cccc(F)c1 | i
CC(=O)N1C[C@@H]2CCCN3CCC[C@@H]([C@H]23)[C@H]1CCCC(=O)N(C)C | 4.9%
Cn1nnnc1SCCCNCc1cccc(OCc2ccc(F)cc2)c1 | 5.62µM*
O=C(N[C@@H](Cn1ccc(=O)[nH]c1=O)C(=O)O)C1CCCCC1 | -11.3%[44.1 µM]
CCc1ccccc1NC(=O)Cn1nc2n(c1=O)CCCC2 | -6.0%
CC1CCN(C(=O)c2ccc3c(c2)C(O)CCCCCN3C)CC1 (stereo not given) | i
CCC(C)NC(=O)Cn1nc2n(c1=O)CCCCC2 (stereo not given) | 84.6%
CNC(=O)[C@@H](C1CCCCC1)N1CCC[C@H]1C(=O)N1CCN(CCOC)CC1 | 39.1%
COc1ccc(N2CCN(CC(O)COc3c(OC)cccc3OC)CC2)cc1 (stereo not given) | 11.8%
CN1CC(=O)N(c2ccccc2)Cc2c1ncnc2N1CCC(O)CC1 | 0.3%
CCc1ccccc1NC(=O)C1CCC(CNS(=O)(=O)c2ccc3c(c2)CC(C)N3C(C)=O)CC1 (stereo not given) | -27.0%
Cc1ccc(-c2cc3c(=O)n(CCNC(=O)c4ccc(F)c(F)c4)ccn3n2)c(C)c1 | i
COc1ccc(C(=O)N2CCc3nc(C)nc(-c4ccc(OC)cc4)c3C2)cc1 | -9.1%
SMILES | Pf Dd2 growth
Cc1cnc(C(=O)N[C@@H]2CN(Cc3ccccc3)C[C@H]2CO)cn1 | -21.8%
Cc1ccccc1Nc1c(-c2ccsc2)nc2c(C)cccn12 | i
O=C(c1nc(-c2ccc(Cl)cc2Cl)c2ccccn12)N1CCCC1 | -15.1%
C[C@@]1(O)CCN(Cc2cn[nH]c2-c2ccccc2)C[C@H]1N1CCCC1 | -13.6%[5.79 µM]
Cc1cccc(NC(=O)C2CCN(C(=O)c3nnn4cc(C)[nH]c(=O)c34)CC2)c1 | i
O=C(Nc1cccc(F)c1)C1(CCO)CC12CCOCC2 (stereo not given) | 19.1%
COc1ccc(C2Cn3cnc(C(=O)N4CCC(C(=O)NCc5cccnc5)CC4)c3CO2)cc1 (stereo not given) | i
COC(=O)c1ccc2c(c1)N(Cc1ccc(Cl)cc1)C(=O)c1ccccc1S2 | 24.2%
CS(=O)(=O)N1C[C@H]2CCN(C(=O)Cc3ccccc3Cl)C[C@H]21 | -0.7%
O=C(NC1CCCC1)N1CCc2nnc(C3CC3)n2CC1 | 5.9%
COc1cccc(F)c1C(=O)N1CC(=O)N(c2ccc(Cl)cc2)CC1C (stereo not given) | 2.8%
CCOC(=O)C[C@@H]1C[C@@H](C(C)C)[C@H](CNS(=O)(=O)c2ccc(NC(C)=O)cc2)C=C1C | -3.0%
Cc1cc(CNc2ncnc3c2CCN(C(=O)c2ccoc2)CC3)no1 | -7.2%
COc1ccc(OCc2nc(C)c(CCO)c(=O)n2CC(=O)NCc2cccs2)cc1 | -20.9%
O=C(NC[C@H]1OC[C@@H](NCc2cnc[nH]2)[C@@H]1O)c1cccs1 | -10.2%[44.1 µM]
O=C(Cc1ccc(C(F)(F)F)cc1)N1CC(COc2ccccc2)C2(C1)CN(C(=O)c1cn[nH]c1)C2 (stereo not given) | i
Cc1noc(-c2cccc(F)c2)c1C(=O)NCc1ccc(Cl)cc1 | -18.5%
CC(C)CCN1CCCC2(CNc3ccccc3[S+](=O)([O-])N2)C1 (stereo not given) | 12.6µM*
Cc1ccsc1C(=O)NCCC1CCN(C(=O)Nc2ccccc2)CC1 | -18.3%
CN1CC(=O)N(C2CCNCC2)Cc2c(NCCc3cccc(F)c3)ncnc21 | -16.6%
CCN1c2cc(C(=O)NCc3ccc(C(C)C)cc3)ccc2C(=O)N2CCCCCC21 (stereo not given) | 11.2µM*
O=C(/C=C/c1ccco1)Nc1ccc(F)cc1 | -14.3%
Cc1cnc(C(=O)N2CCCn3nc(CCC(=O)NC(C)C)cc3C2)cn1 | 1.2%
CCn1c(C(=O)OC)c(NC(=O)C2CCOC2)c2cc(NC(C)Cc3ccccc3OC)cnc21 (stereo not given) | i
CCc1nc2ccc(C(=O)N3CCN(c4ccccc4)CC3)cc2nc1CC | 6.31µM*
SMILES | Pf Dd2 growth
COc1cccc(NC(=O)Cn2c(=O)n(-c3ccccc3)c(=O)c3c2cc(C)n3C)c1 | 27.4%
CN(C)CCNc1cc(-c2ccc3ccccc3n2)c2cc[nH]c2n1 | 12.6µM*
COc1ccc(OC2CCN(C(C)=O)CC2)c(C(=O)NCc2cc3ccccc3[nH]2)c1 | i
CN(CC1CCOCC1)S(=O)(=O)c1cccc(Cl)c1 | 16.1%
COCCN(C)C[C@@H]1CN(C(=O)c2ccc(=O)[nH]n2)C[C@@H]1CO | -5.0%
CCn1cc(S(=O)(=O)N2CCCCCCN(C)C(=O)[C@@H]3CCC[C@@H]32)cn1 | -17.0%
COc1ccc(Cn2cc(C(=O)c3ccc(C)c(C)c3)c(=O)c3ccccc32)cc1 | 11.2µM*
COc1ccc(CCNC(=O)CCCCn2c(=O)c3ccccc3n(CC(=O)Nc3ccccc3C)c2=O)cc1OC | -18.2%
N#Cc1ccc(C(=O)N2CCOC[C@H](Oc3cnccn3)C2)cc1 | 26.8%[44.1 µM]
COc1cccc(-c2n[nH]c3c2CC(=O)N(CCc2ccncc2)C3)c1OC | 0.5%[44.1 µM]
CC1=C[C@@H](CN2CCC(CO)CC2)[C@H](C(C)C)C[C@H]1Cc1nnc(-c2ccc([N+](=O)[O-])cc2)o1 | 3.55µM*
Cc1c(CN2CCCC(CNC(=O)c3cccc4ccccc34)C2)[nH]c2ccccc12 (stereo not given) | 11.2µM*
COc1cccc(NC(=O)[C@@H]2C[C@H](c3ccc(F)cc3)N(Cc3csc(C)n3)C2)c1 | -4.0%[44.1 µM]
Cc1ccccc1OCC(=O)N1C[C@@H](CN2CCCCC2)[C@@H](CO)C1 | i
Cc1nc(C)n(CCNC(=O)c2cnc(-c3cccnc3)nc2)n1 | 20.2%
COc1ccc(CN2C(=O)CO[C@H](c3ccc(NC(=O)c4ccccc4C)cc3)[C@H]2CO)cc1 | -11.2%
NCc1ccc(-c2cccc(Cl)c2)cc1 | 10µM*
Fc1ccccc1-c1cnc2n[nH]c(-c3ccc4c(c3)OCO4)c2n1 | i

From PubChem BioAssay
